The campaign covered roughly 340,000 compounds. About 12,000 (3.5%) were called active. Another 18% or so got no clear call; they are omitted. Only a selection was taken, and actives are over-represented in it overall. Values without a mark were called inactive. The call rests on the fitted dose curve; in most records, active means well fitted inhibition curve with a large enough effect; inconclusive means small, poorly fitted or top-dose-only effect, or another doubt; inactive means no such curve, though single readings can be large or run the other way.
Test: qHTS Assay for Inhibitors of Hepatitis C Virus (HCV)
Settings: Huh7.5.1 HCVcc-Cre infection, luciferase reporter, 44 h; series mostly up to 41.8 µM; activity change, negative = inhibition: at the top concentration
How it was run: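 Cells (1,000/well) were plated 4 h before compound, then infected with HCVcc-Cre virus (~0.5 moi). After 44 h further culture, infection was read as luciferase luminescence following a 15 min substrate incubation at room temperature.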
On the % scale 0 is the no-effect control and ±100 the full control effect; potency means the concentration at half of the fitted maximal effect.

Structure (SMILES)	activity change, negative = inhibition	Potency
OC(COc1ccc(F)cc1Cl)CN1CCc2ccccc2C1 (centres undefined)	9.89%	
COc1ccc(-c2cc(C(=O)NCCCN3CCOCC3)no2)cc1	-3.36%	
CCN(CC)c1ccc(/C=N/NC(=O)CNC(=O)c2cccnc2)cc1	5.9%	
Cc1cc(NC(=O)COc2ccccc2C#N)no1	10.6%	
Cc1csc(NC(=S)Nc2cccc(Cl)c2)n1		12.6 µM (active)
O=C(COC(=O)c1cc(S(=O)(=O)N2CCOCC2)ccc1F)NC1CC1	20.7%	
COc1cc(Cl)c(C)cc1NC(=O)CSc1nnc(CN2CCCC2)o1	9.24%	
Cn1nc(-c2ccccc2)c2cc([N+](=O)[O-])ccc21		12.6 µM (active)
O=C(NCCC1=CCCCC1)c1ccc(-n2cncn2)cc1	1.61%	
O=C(COC(=O)Cc1ccccc1F)NCCc1ccccc1	-2.44%	
CCN(CC)CCNc1nc(-c2ccc(OC(F)F)cc2)c(C)s1		17.8 µM (active)
Oc1cccc(/C=N/Nc2ccc(Cl)nn2)c1O		2.51 µM (active)
O=C(Nc1cccc(C(F)(F)F)c1)c1cnccn1	11.3%	
COc1cccc(C(=O)N2CCC(n3nccc3NC(=O)C3CCOC3)CC2)c1 (centres undefined)	16.5%	
COc1ccccc1N(C)S(=O)(=O)c1ccc(C(=O)NC2CCCCCC2)cc1		11.2 µM (active)
COc1cc(C(=O)NCc2nnc(SCC(=O)c3ccc(Cl)cc3)o2)cc(OC)c1OC	-20.9%	
CCCCNc1nc2c(c(=O)[nH]c(=O)n2C)n1CCOc1ccccc1	-4.32%	
Cc1nn(-c2ccccc2)nc1C(=O)OCC(=O)N1CCCCC1C (centres undefined)	-26.6%	
COC(=O)c1ccc(-c2c(-c3ccccc3)ncc3cc(OC)c(OC)cc23)cc1	-3.02%	
Cc1cccc(-n2ncc(Cl)c(Cl)c2=O)c1		11.2 µM (active)
CCN1C(=O)[C@@H]2[C@@H](c3ccc(-c4ccc(OC)cc4)c(OC)c3)N3CCC[C@@]3(C(=O)OC)[C@@H]2C1=O	-15.4%	
O=C(O)CSCC(=O)Nc1cccc(C(F)(F)F)c1	5.73%	
COc1ccc(C(=O)N(C)Cc2ccc(OC)c(OC)c2OC)cc1S(=O)(=O)N1CCOCC1	1.42%	
CN(CC#CCC(c1ccccc1)c1ccccc1)C(C)(C)C		10 µM (active)
Nc1ccc2c(c1)C(O)c1ccc(Cl)cc1-2 (centres undefined)	-6.9%	

Structure (SMILES)	activity change, negative = inhibition	Potency
O=S1(=O)CCOC[C@H](Cc2ccccc2)N1Cc1ccccc1Br	-7.83%	
CCOc1ccccc1/C=N/Nc1nc2ccccc2o1		12.6 µM (active)
CCCNS(=O)(=O)c1ccc(CCC(=O)N2CCCC2)cc1	-7.28%	
CCOC(=O)CSc1nc2c(c(=O)n(C)c(=O)n2C)n1Cc1ccccc1F	-0.781%	
CCc1noc(C)c1C(=O)N1CCCC(N2CCN(c3ccc(F)cc3)CC2)C1 (centres undefined)	-13.5%	
Cn1nc(C(F)(F)F)c(C(=O)Nc2cccc(C(F)(F)F)c2)c1SCc1ccc(Cl)cc1		10 µM (active)
O=C(CN1CCOCC1)Nc1cccc([N+](=O)[O-])c1	7.8%	
COc1ccccc1Oc1nc(-c2cccnc2)nc2ccccc12	-18%	
CCN(C(=O)CN1C(=O)/C(=C/c2ccc(F)cc2)SC1=S)C1CCS(=O)(=O)C1 (centres undefined)	3.32%	
COc1ccc(-c2csc(Nc3ccc(O)cc3)n2)cc1		12.6 µM (active)
Cc1[nH]c2ccccc2c1/C=N\NC(=O)Cn1nnc(-c2ccccc2)n1	9.36%	
CCN1CCN(c2nc(Nc3cc(OC)ccc3OC)nc(Nc3cc(OC)ccc3OC)n2)CC1	-80%	
O=C(COC(=O)c1ccccn1)NNC(=O)c1ccc(Br)cc1	12.5%	
COc1ccc(NC(=O)/C(N=Nc2cccc(S(=O)(=O)Nc3ccc(SC(F)F)cc3)c2)=C(\C)O)cc1	-5.31%	
COc1cccc(-c2cc3nc4c(c(N5CCC6(CC5)OCCO6)n3n2)CCCC4)c1		12.6 µM (active)
Cc1cccc(OCC(=O)OCC(=O)Nc2ccc(Cl)cn2)c1	10.5%	
CC(=O)Nc1ccc(S(=O)(=O)Oc2ccc(Br)cc2C(=S)N2CCOCC2)cc1	-17.6%	
COc1cc(-c2n[nH]c(=S)n2Cc2ccccc2)cc(OC)c1OC	26.4%	
CN(C)c1nc(N)nc(CSc2ccccn2)n1	11.1%	
O=C1c2ccccc2C(=O)c2c1cccc2N1CCN(C/C=C/c2ccccc2)CC1		11.2 µM (active)
O=C(Nc1cc(S(=O)(=O)N2CCOCC2)ccc1N1CCOCC1)c1c(F)cccc1Cl	-1.1%	
O=C(CN1C(=O)C2C3CCC(C3)C2C1=O)Oc1ccc2ccccc2c1 (centres undefined)	16.3%	
NC(=O)c1ccc(N2CCCC2)nc1	19%	
CCOc1ccc(OCC(=O)OC(C)C(=O)NC2CCCCC2C)cc1 (centres undefined)	14.8%	
C[C@@H]1ON(C)[C@H]2C[C@H]3c4cc(N5CCN(C)CC5)ccc4CCN3C(=O)[C@@H]12	24.6%	

Structure (SMILES)	activity change, negative = inhibition	Potency
COc1ccc2[nH]c3c(=O)n(Cc4ccco4)cnc3c2c1	-22.8%	
CN(C)c1ccc(CSc2ccccc2)cc1	8.39%	
COc1ccc(S(=O)(=O)N2CCCCC2)cc1NC(=O)c1cc([N+](=O)[O-])ccc1N1CCOCC1		7.94 µM (active)
CC1CCc2c(sc3nc4n(c(=O)c23)CCS4)C1 (centres undefined)	-20.1%	
COc1ccc(CCOC2OC(CO)C(OC(=O)/C=C/c3ccc(O)c(OC)c3)C(O[C@H]3O[C@@H](C)[C@H](O)[C@@H](O)[C@H]3O)C2O)cc1O (some centres undefined)	-1.52%	
OCCNc1nc(Nc2ccc(Cl)c(Cl)c2)nc2ccccc12		10 µM (active)
O=C(NNc1c2ccccc2nc2ccccc12)c1cc2ccccc2cc1O		2.82 µM (active)
COC1C(CO)OC(n2cnc3c(=S)nc(N)[nH]c32)C1O (centres undefined)	21.9%	
CC(C)(C)c1ccc(OC2=CS(=O)(=O)c3ccccc32)cc1	-5.07%	
Cc1nnc(N/N=C/c2cccs2)[nH]c1=O	15.5%	
COc1ccc(OC)c(-c2csc(NC(=O)C3=NNC(=O)CC3)n2)c1		0.891 µM (active)
Cc1nc(N)nc(Cl)c1CCC1OCCO1	4.05%	
Cc1cc(N2CCOCC2)nc(-c2ccc(Br)cc2)n1		10 µM (active)
CC(OC(=O)c1ccc([N+](=O)[O-])cc1)C(=O)NCC1CCCCC1 (centres undefined)	-7.4%	
COc1ccc(CNC(=O)CN2C(=O)c3ccccc3S2(=O)=O)cc1	-10.1%	
C[C@]12c3[nH]c4ccc(Cl)cc4c3CCN1C(=O)[C@@H](CC(=O)NCCCn1ccnc1)C[C@@H]2C(=O)N1CCOCC1	-1.63%	
Cn1c(Cc2cccc3ccccc23)nnc1SCC(=O)N1CCN(c2cccc(Cl)c2)CC1		3.98 µM (active)
O=c1oc2ccccc2cc1-c1csc(Nc2ccc(O)cc2)n1		31.6 µM (active)
Cc1cccc(Nc2nc(-c3ccccc3)cs2)n1	-8.65%	
CCCS(=O)(=O)N1CCCC(C(=O)N2CCN(c3ccccc3)CC2)C1 (centres undefined)	-7.58%	
Cc1ccccc1C(=O)N1CCN(c2ccc(NC(=O)c3cccs3)cc2)CC1		11.2 µM (active)
COc1ccc(CNc2ncnc3ccccc23)cc1		3.16 µM (active)
CCCCn1c(N)c(N(CCOC)C(=O)c2cccc(S(=O)(=O)N3CCCCC3)c2)c(=O)[nH]c1=O	9.94%	
O=C(COc1ccc(F)cc1Br)NCC1COc2ccccc2O1 (centres undefined)	-24.9%	
O=C(CN1C(=O)NC2(CCOc3ccccc32)C1=O)Nc1cccc([N+](=O)[O-])c1 (centres undefined)	-16.3%	

Structure (SMILES)	activity change, negative = inhibition	Potency
CCC(C)N1C(=S)SC(C)(C)C1N(O)C(=O)NC1CCCCC1 (centres undefined)	23%	
Cn1c(/C(C#N)=C2/CCCCCN2)nc2ccccc21	-26.8%	
COc1ccc(-c2csc(NC(=O)COC(=O)c3ccc(Br)o3)n2)cc1	0.372%	
Cc1cc2cc(CNC(=O)c3ccc(S(=O)(=O)N4CCOCC4)cc3)ccc2[nH]1	-2.6%	
CC(C)N(Cc1ccccc1)C(=O)COC(=O)c1ccccc1SCC(=O)N1CCCC1	-26.1%	
COc1cccc(/C(C)=N/Nc2ncc(Cl)cc2Cl)c1	-0.35%	
CN(CC(=O)Nc1ccccc1Cl)C(=O)c1ccccc1SCC(=O)N1CCCC1	8.76%	
Cc1ccc(S(=O)(=O)N(Cc2cccc([N+](=O)[O-])c2)C(=O)N2CCN(C)CC2)cc1	0.369%	
O=C(NC(=S)Nc1ccc(Br)cc1F)C1CCCCC1	18.5%	
O=C(NCCSc1ncc(-c2ccccc2)[nH]1)c1ccco1	-7.56% [at 8.37 µM]	
Cc1ccccc1NC(=S)NNC(=O)c1cccc(Br)c1	20.4%	
COc1ccccc1-c1nn(Cc2ccccc2)cc1C(=O)N1CCN(c2ncccn2)CC1	0.899%	
COc1cc(OC)cc(-c2c(-c3cccs3)c3cc(-c4ccc(OC)nc4)ccc3n2C)c1	-8.98%	
c1ccc(Nc2nc(-c3ccncc3)cs2)nc1		11.2 µM (active)
O=C(COC(=O)COc1cc(Cl)c(Cl)cc1Cl)NC1CC1	0.0616%	
Oc1[nH]c2ccccc2c1N=Nc1c(F)c(F)c(F)c(F)c1F	28.3%	
Cc1ccc(OCCNC(=O)CNC(=O)c2ccc(C)c(C)c2)cc1	5.27%	
O=C(Nc1ccc(N2CCN(C(=O)c3cccs3)CC2)cc1)c1cccnc1Cl	-12.3%	
O=S(=O)(Nc1ccc2ccccc2c1)N1CCCCC1	-21.3%	
O=C(c1cccnc1)N(Cc1ccccc1)C(=O)c1cccnc1	7.13%	
COc1ccc(C(=O)C[n+]2ccc(N)c(C)c2C)cc1		2.24 µM (active)
CCCCn1c(SCC(=O)NCCc2ccc(OC)c(OC)c2)nc2c1c(=O)n(C)c(=O)n2C	-4.19%	
COc1ccccc1-c1nnc(-c2ccc(F)cc2)o1	2.16%	
CC(OC(=O)c1cc2ccccc2[nH]1)C(=O)N(C)c1ccccc1 (centres undefined)	-6.2%	

From PubChem BioAssay AID651820 (National Center for Advancing Translational Sciences (NCATS), 2012)
